Data reported in PubChem BioAssay (EPA / NIEHS).
Several values for one entry are separate records, joined by “and”; a condition that tells them apart may be missing. Equal values may be shown once. Some structures have more than one record in an assay (separate samples or runs), and their calls can disagree. Activity calls are given as the source filed them. The calls were made as follows: active = hit-call score of the fitted dose curve at least 0.9, where 1 is the maximum; inactive = score below 0.9.

Assays:
[1] = read-out: Human Leukocyte Antigen - DR isotype (HLADR), HLA-DRA (gene 3122); assay: BSK_BE3C_HLADR: BioMAP Diversity Plus: BE3C Assay for Human Leukocyte Antigen - DR isotype (HLADR) Biomarker Activity (AID 2283032); conditions: primary human bronchial epithelial cells; actives raise or lower the signal
Summary of the method: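 Human primary bronchial epithelial cells (BE3C system) exposed to compound for 24 hours; cell-surface HLA-DR measured by ELISA, fitted bidirectionally relative to DMSO. Total protein by SRB in parallel cultures tracked cytotoxicity.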

[2] = read-out: Vascular cell adhesion molecule 1 (VCAM1), VCAM1 (gene 7412); assay: BSK_4H_VCAM1: BioMAP Diversity Plus: 4H Assay for Vascular cell adhesion molecule 1 (VCAM1) Biomarker Activity (AID 2283033); conditions: primary human endothelial cells (HUVEC); actives raise or lower the signal
Summary of the method: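 Primary human umbilical vein endothelial cells, 4H stimulation system, treated for 24 h; cell-surface VCAM-1 quantified by ELISA. Bidirectional fitting against DMSO; cytotoxicity tracked by SRB total-protein staining in parallel cultures.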

[3] = read-out: Interferon-gamma inducible Protein 10 (IP10), CXCL10 (gene 3627); assay: BSK_BE3C_IP10: BioMAP Diversity Plus: BE3C Assay for Interferon-gamma inducible Protein 10 (IP10) Biomarker Activity (AID 2283034); conditions: primary human bronchial epithelial cells; actives raise or lower the signal
Summary of the method: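 Primary human bronchial epithelial cells, with IP-10 measured by ELISA 24 hours after chemical dosing. Bidirectional fit against DMSO; cytotoxicity checked by SRB total protein staining in parallel cultures.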

[4] = read-out: Monokine induced gamma interferon (MIG), CXCL9 (gene 4283); assay: BSK_BE3C_MIG: BioMAP Diversity Plus: BE3C Assay for Monokine induced gamma interferon (MIG) Biomarker Activity (AID 2283035); conditions: primary human bronchial epithelial cells; actives raise or lower the signal;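 also: MIG protein measured by ELISA in BE3C cultures after 24 h of dosing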
Summary of the method: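 ELISA read-out of MIG in human lung bronchial epithelial primary cultures, 24 h post-dosing. Bidirectional curve fit vs DMSO baseline.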

[5] = read-out: Transforming growth factor beta 1 (TGFb1), TGFB1 (gene 7040); assay: BSK_BE3C_TGFb1: BioMAP Diversity Plus: BE3C Assay for Transforming growth factor beta 1 (TGFb1) Biomarker Activity (AID 2283036); conditions: primary human bronchial epithelial cells; actives raise or lower the signal
Summary of the method: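 Primary human bronchial epithelial cells dosed with chemical; TGF-b1 measured by ELISA 24 h after dosing. Bidirectional curve fitting against DMSO negative control; SRB total-protein staining in parallel cultures gauged cytotoxicity.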

[6] = read-out: Plasminogen activator inhibitor-1 (PAI1), SERPINE1 (gene 5054); assay: BSK_BE3C_PAI1: BioMAP Diversity Plus: BE3C Assay for Plasminogen activator inhibitor-1 (PAI1) Biomarker Activity (AID 2283037); conditions: primary human bronchial epithelial cells; actives raise or lower the signal
Summary of the method: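 Primary human bronchial epithelial cells (BE3C system) exposed 24 h; PAI-1 quantified by ELISA. Parallel sulforhodamine B staining of total protein flags cytotoxicity. Bidirectional fit versus DMSO.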

[7] = read-out: urokinase plasminogen activator (uPA), PLAU (gene 5328); assay: BSK_BE3C_uPA: BioMAP Diversity Plus: BE3C Assay for urokinase plasminogen activator (uPA) Biomarker Activity (AID 2283038); conditions: primary human bronchial epithelial cells; actives raise or lower the signal
Summary of the method: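 Bronchial epithelial cells (human, primary); chemical 24 h; uPA by ELISA; bidirectional fit vs DMSO. SRB (0.1%, after 10% TCA fixation, 560 nm) in parallel cultures for cytotoxicity.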

[8] = read-out: Urokinase-type plasminogen activator receptor (uPAR), PLAUR (gene 5329); assay: BSK_BE3C_uPAR: BioMAP Diversity Plus: BE3C Assay for Urokinase-type plasminogen activator receptor (uPAR) Biomarker Activity (AID 2283039); conditions: primary human bronchial epithelial cells; actives raise or lower the signal
Summary of the method: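 Primary human bronchial epithelial cells dosed for 24 h; uPAR quantified by ELISA with bidirectional fitting against DMSO. Overt cytotoxicity assessed in parallel cultures by SRB total-protein staining (0.1% SRB, 560 nm).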

[9] = read-out: Interleukin-6 (IL6), IL6 (gene 3569); assay: BSK_CASM3C_IL6: BioMAP Diversity Plus: CASM3C Assay for Interleukin-6 (IL6) Biomarker Activity for (AID 2283040); conditions: primary human coronary artery smooth muscle cells; actives raise or lower the signal
[10] = read-out: Tissue plasminogen activator (tPA), PLAT (gene 5327); assay: BSK_BE3C_tPA: BioMAP Diversity Plus: BE3C Assay for Tissue plasminogen activator (tPA) Biomarker Activity (AID 2283041); conditions: primary human bronchial epithelial cells; actives raise or lower the signal
Summary of the method: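 Primary human bronchial epithelial cells in the BE3C system, exposed to compound for 24 h. tPA was quantified by ELISA; DMSO served as baseline, with gain or loss of signal fitted. Cytotoxicity checked in parallel cultures by SRB total-protein staining.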

[11] = read-out: Interleukin-8 (IL8), CXCL8 (gene 3576); assay: BSK_CASM3C_IL8: BioMAP Diversity Plus: CASM3C Assay for Interleukin-8 (IL8) Biomarker Activity (AID 2283042); conditions: primary human coronary artery smooth muscle cells; actives raise or lower the signal;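 also: IL-8 protein level quantified by ELISA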
[12] = read-out: Human Leukocyte Antigen - DR isotype (HLADR), HLA-DRA (gene 3122); assay: BSK_CASM3C_HLADR: BioMAP Diversity Plus: CASM3C Assay for Human Leukocyte Antigen - DR isotype (HLADR) Biomarker Activity (AID 2283043); conditions: primary human coronary artery smooth muscle cells; actives raise or lower the signal;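 also: cell-surface HLA-DR protein level quantified by ELISA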
[13] = read-out: Macrophage colony-stimulating factor (MCSF), CSF1 (gene 1435); assay: BSK_CASM3C_MCSF: BioMAP Diversity Plus: CASM3C Assay for Macrophage colony-stimulating factor (MCSF) Biomarker Activity (AID 2283044); conditions: primary human coronary artery smooth muscle cells; actives raise or lower the signal;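 also: M-CSF protein amount quantified by ELISA after 24 h exposure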
[14] = read-out: Low-density lipoprotein receptor (LDLR), LDLR (gene 3949); assay: BSK_CASM3C_LDLR: BioMAP Diversity Plus: CASM3C Assay for Low-density lipoprotein receptor (LDLR) Biomarker Activity (AID 2283045); conditions: primary human coronary artery smooth muscle cells; actives raise or lower the signal;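 also: LDLR protein level on the cell surface quantified by ELISA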
[15] = read-out: Monocyte Chemoattractant Protein-1 (MCP1), CCL2 (gene 6347); assay: BSK_CASM3C_MCP1: BioMAP Diversity Plus: CASM3C Assay for Monocyte Chemoattractant Protein-1 (MCP1) Biomarker Activity (AID 2283046); conditions: primary human coronary artery smooth muscle cells; actives raise or lower the signal;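 also: MCP-1 level quantified by ELISA 24 h after dosing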
[16] = BSK_CASM3C_Proliferation: Cell Proliferation Assessment in the BioMAP Diversity Plus: CASM3C Assay (AID 2283047); conditions: primary human coronary artery smooth muscle cells;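 also: sulforhodamine B total protein stain as relative cell number at 560 nm; sub-confluent cells exposed 48 h before staining; fitted both ways against DMSO so gain or loss of cell number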
[17] = read-out: Monokine induced gamma interferon (MIG), CXCL9 (gene 4283); assay: BSK_CASM3C_MIG: BioMAP Diversity Plus: CASM3C Assay for Monokine induced gamma interferon (MIG) Biomarker Activity (AID 2283048); conditions: primary human coronary artery smooth muscle cells; actives raise or lower the signal;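 also: MIG protein level measured by ELISA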
[18] = read-out: serum amyloid A (SAA), SAA1 (gene 6288); assay: BSK_CASM3C_SAA: BioMAP Diversity Plus: CASM3C Assay for serum amyloid A (SAA) Biomarker Activity (AID 2283049); conditions: primary human coronary artery smooth muscle cells; actives raise or lower the signal;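 also: SAA protein level quantified by ELISA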
[19] = BSK_CASM3C_SRB: Viability Assessment in the BioMAP Diversity Plus: CASM3C Assay (AID 2283050); conditions: primary human coronary artery smooth muscle cells
[20] = read-out: Thrombomodulin, THBD (gene 7056); assay: BSK_CASM3C_Thrombomodulin: BioMAP Diversity Plus: CASM3C Assay for Thrombomodulin Biomarker Activity (AID 2283051); conditions: primary human coronary artery smooth muscle cells; actives raise or lower the signal;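 also: thrombomodulin protein level measured by ELISA 24 h after dosing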

Measured: AC50

CCCCOC(=O)C(C)Oc1ccc(Oc2ccc(C(F)(F)F)cn2)cc1 (stereo not given)
inactive: [1] | [2] | [3] | [4] | [5] | [6] | [7] | [8] | [9] | [10] | [11] | [12] | [13] | [14] | [15] | [16] | [17] | [18] | [19] | [20]

CCOC(=O)NCCOc1ccc(Oc2ccccc2)cc1
active: [1] 15.7 µM | [16] 7.68 µM
inactive: [2] | [3] | [5] | [6] | [7] | [8] | [9] | [10] | [11] | [12] | [13] | [14] | [15] | [17] | [18] | [19] | [20]

CCCOC(=O)NCCCN(C)C
inactive: [2] | [3] | [4] | [5] | [6] | [7] | [9] | [10] | [11] | [12] | [13] | [14] | [15] | [16] | [17] | [18] | [19] | [20]
active: [1] 4.29 µM | [8] 148 nM

CC(C)(C)[C@@H](O)[C@@H](Cc1ccc(Cl)cc1)n1cncn1
inactive: [1] | [2] | [3] | [5] | [6] | [7] | [8] | [9] | [10] | [11] | [12] | [13] | [14] | [15] | [16] | [17] | [18] | [19] | [20]

CCCCOC(=O)[C@@H](C)Oc1ccc(Oc2ccc(C(F)(F)F)cn2)cc1
inactive: [1] | [2] | [3] | [4] | [5] | [6] | [7] | [8] | [9] | [10] | [11] | [12] | [13] | [14] | [15] | [16] | [17] | [18] | [19] | [20]

CCCCOCCOCCOCc1cc2c(cc1CCC)OCO2
inactive: [1] | [2] | [3] | [5] | [6] | [7] | [8] | [9] | [10] | [11] | [12] | [13] | [14] | [15] | [16] | [17] | [18] | [19] | [20]

N#CSCSc1nc2ccccc2s1
inactive: [5] | [10] | [14] | [20]
active: [1] 6.17 µM and 12.1 µM | [2] 5.21 µM and 12.8 µM | [3] 9.03 µM and 11.8 µM | [5] 11.2 µM | [6] 4.99 µM and 11.8 µM | [7] 6.61 µM and 12.1 µM | [8] 5.42 µM and 11.5 µM | [9] 8.6 µM and 36.5 µM | [10] 5.25 µM | [11] 10.8 µM and 31.2 µM | [12] 2.62 µM and 36.7 µM | [13] 6.33 µM and 26.9 µM | [14] 8.61 µM | [15] 9.06 µM and 29.6 µM | [16] 1.33 µM and 5.49 µM | [17] 7.5 µM and 18.8 µM | [18] 4.93 µM and 33.5 µM | [19] 11.9 µM and 31.5 µM | [20] 36.7 µM
